PubChem BioAssay (NCATS)
Inconclusive results are not listed. Entries that show only a call come without a potency. The source made the active and inactive calls. Calls follow the shape of the dose curve; as a rule, active = well fitted curve in the direction sought with a large enough effect; inconclusive = small, poorly fitted or top-dose-only effect, or another doubt; inactive = no such curve, though single readings can be large; an effect the other way counts as inactive or inconclusive.

assay: qHTS of pediatric cancer cell lines to identify multiple opportunities for drug repurposing: Confirmatory screen for RD cells (AID 1347124); conditions: RD rhabdomyosarcoma cell viability; series mostly up to 97.2 µM;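 also: cells exposed to compound for 48 h before viability readout; nearly all actives have a fitted effect of over 65% in size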
Method in brief: (§1)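 Cells (500-1,000/well) in growth media were settled 5 h at 37 degrees C, then given compounds for 48 h. Viability was read as CellTiter-Glo luminescence. Primary runs used MIPE at 11 points (0.78 nM-46 µM) and NPC at 8 points (0.59 nM-46 µM); follow-ups used 11 points.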
Potency is read from the fitted curve at half-maximal effect.

SMILES	Potency
CN(C)c1ccc(C(=C2C=CC(=[N+](C)C)C=C2)c2ccccc2)cc1	1310 nM (active)
COC(=O)Nc1nc2ccc(C(=O)C3CC3)cc2[nH]1	2330 nM (active)
N=C1N=C(N)c2cc3ccccc3cc21	inactive
[O-][n+]1ccccc1SSc1cccc[n+]1[O-]	inactive

assay: qHTS of pediatric cancer cell lines to identify multiple opportunities for drug repurposing: Confirmatory screen for Rh18 cells (AID 1347125); conditions: Rh18 rhabdomyosarcoma cells, viability; series mostly up to 45.9 µM; also: nearly all actives have a fitted effect of over 55% in size
Method in brief: as §1

SMILES	Potency
Nc1ccc([N+](=O)[O-])cc1O	inactive
CN(C)c1ccc(C(=C2C=CC(=[N+](C)C)C=C2)c2ccccc2)cc1	1040 nM (active)
COC(=O)Nc1nc2ccc(C(=O)C3CC3)cc2[nH]1	inactive
Oc1c(Br)cc(Br)c2cccnc12	inactive

assay: qHTS of pediatric cancer cell lines to identify multiple opportunities for drug repurposing: Confirmatory screen for Rh30 cells (AID 1347126); conditions: Rh30 rhabdomyosarcoma cell viability; series mostly up to 97.2 µM; also: nearly all actives have a fitted effect of over 55% in size
Method in brief: as §1

SMILES	Potency
Nc1ccc([N+](=O)[O-])cc1O	inactive
CN(C)c1ccc(C(=C2C=CC(=[N+](C)C)C=C2)c2ccccc2)cc1	104 nM (active)
COC(=O)Nc1nc2ccc(C(=O)C3CC3)cc2[nH]1	inactive
N=C1N=C(N)c2cc3ccccc3cc21	47900 nM (active)
COc1cccc2c1C(=O)c1c(O)c3c(c(O)c1C2=O)C[C@@](O)(C(=O)CO)C[C@@H]3O[C@H]1C[C@H](N)[C@H](O[C@@H]2CCCCO2)[C@H](C)O1	5850 nM (active)
